# According to PubChem BioAssay AID1861 (The Scripps Research Institute Molecular Screening Center, 2009):
# The campaign covered roughly 290,000 compounds. About 3,100 (1.1%) were called active. This is one part of a sample in which actives are shown more often than they occur. Unmarked numbers belong to inactive results. No stated cut-off is given here; in the data, active means inhibition above about 16% (passing the limit was not always enough); inactive means the rest.
# Target: Neuropeptides B/W receptor type 1 (Homo sapiens) (UniProt P48145)
# Sequence (P48145 whole entry, looked up): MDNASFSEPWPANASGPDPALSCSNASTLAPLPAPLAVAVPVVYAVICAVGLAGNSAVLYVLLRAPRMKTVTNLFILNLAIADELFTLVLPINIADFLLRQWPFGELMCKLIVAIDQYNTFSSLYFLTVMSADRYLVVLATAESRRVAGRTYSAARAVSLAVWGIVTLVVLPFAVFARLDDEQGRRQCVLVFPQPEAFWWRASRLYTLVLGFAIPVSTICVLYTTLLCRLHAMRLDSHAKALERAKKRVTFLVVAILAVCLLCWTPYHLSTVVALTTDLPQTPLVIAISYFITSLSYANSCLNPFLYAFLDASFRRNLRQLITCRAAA
# Assay: blockers of human neuropeptide B/W receptor 1 – cell-based, fluorescence, single concentration, primary screen (AID 1861);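 further: cells stimulated with the agonist NPW; 0% = agonist with vehicle and 100% = vehicle without agonist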
# Conditions: GPR7-expressing cells, fluorescence antagonist assay; at 4.4 µM; active compounds read high
row,Structure (SMILES),inhibition
1,CC1CCN(S(=O)(=O)c2ccc(S(=O)(=O)NCc3cccnc3)cc2)CC1,-1.72%
2,OC(COc1ccc2ccccc2c1)CN1CCOCC1 (centres undefined),-2.78%
3,Cc1ccc2nc(C)c3c(c2c1)N(c1ccccc1)CC3,36.7% (active)
4,COc1ccc(N=C2SC(C(=O)Nc3ccc(F)cc3)CC(=O)N2C)cc1 (centres undefined),26.4% (active)
5,CC(Sc1nnc(COc2ccccc2)n1-c1ccccc1)C(=O)O (centres undefined),11%
6,COc1cc(C2NC(=O)NC(c3ccccc3)=C2C(C)=O)c(Br)cc1OCC(N)=O (centres undefined),-18.1%
7,O=C(CCc1ccccc1)Nc1ccc(NC(=O)C2CC2)nc1,34% (active)
8,O=C(Nc1c2c(nn1-c1ccccc1)CS(=O)(=O)C2)C1CCCC1,4.15%
9,CCc1nc(Nc2ccc(NC(C)=O)cc2)c2oc3ccccc3c2n1,-6.65%
10,CC(C)(C)C(=O)CN1C2=NCCN2c2ccccc21,-10.1%
11,COc1ccc(NC(=O)c2cnc(NS(=O)(=O)c3ccccc3)nc2)cc1,-10.5%
12,CCCCCCn1c(CN2CCCCC2)nc2c1c(=O)n(C)c(=O)n2C,0.86%
13,CS(=O)(=O)Nc1ccc(C2=NN(S(C)(=O)=O)C(c3cccs3)C2)cc1 (centres undefined),-8.38%
14,CC(NC(=O)c1cc(=O)[nH]c2ccccc12)c1ccc(F)cc1F (centres undefined),0.31%
15,O=C(Nc1ccc2c(c1)OCO2)C1CC(c2c(F)cccc2Cl)=NO1 (centres undefined),29% (active)
16,Cc1ccc(C(=O)OCC(=O)NC(=O)Cc2ccccc2)c(O)c1,-16.1%
17,O=C(COc1ccc([N+](=O)[O-])cc1)Nc1cccc(C(=O)Nc2ccccc2C(=O)O)c1,-9.29%
18,Cc1cccc(N2CCN(C(=O)COCc3cc(-c4ccc5c(c4)OCO5)on3)CC2)c1C,14%
19,O=C(CN(Cc1ccc(Br)cc1)S(=O)(=O)c1ccccc1)NCc1ccncc1,5.84%
20,O=C(Nc1cccc2ccccc12)c1onc2c1CCCC2,-5.72%
21,CCSc1nsc(NC(=O)Nc2ccccc2OC)n1,0.35%
22,Cc1ccc(S(=O)(=O)n2cnc3ccccc32)c(C)c1,35.5% (active)
23,CN(C(=O)CCN1C(=O)/C(=C/c2ccccc2F)SC1=S)C1CCS(=O)(=O)C1 (centres undefined),-4.44%
24,CCOc1cc(/C=C/c2nc3ccccc3c(=O)[nH]2)cc(Br)c1OC,19%

row,Structure (SMILES),inhibition
1,CCc1nn(CC(=O)N2CCN(CC)CC2)c(=O)c2cccn12,-11.1%
2,CCc1nc2ccc(C(=O)N3CCN(c4cccc(Cl)c4)CC3)cc2nc1CC,-5.19%
3,Cc1cccc(NC(=S)NCCc2ccc(Cl)cc2)c1C,-3.82%
4,Cc1cc(Cl)ccc1OCCCC(=O)NCc1ccncc1,2.96%
5,CC(=O)N1CCCc2cc(S(=O)(=O)N3CCCC(C(=O)NCc4ccc(Cl)cc4)C3)ccc21 (centres undefined),0.31%
6,COc1cc(OC)c(OC)cc1/C=N/Nc1ncnc2c1[nH]c1ccc(C)cc12,-19.8%
7,Cc1ccc(S(=O)(=O)NCC2CCC(C(=O)N3CCOCC3)CC2)cc1 (centres undefined),-4.78%
8,O=C(NCCNc1ccccc1[N+](=O)[O-])c1ccccc1F,2.99%
9,CCN1CCN(CCNC(=O)c2ccc(/C=C3/Sc4ccccc4N(Cc4cccc(C)c4)C3=O)cc2)CC1,3.05%
10,Cc1ccc(C)c(S(=O)(=O)n2cnc3ccccc32)c1,8%
11,O=C(Nc1ccccc1Cl)Nn1cnnc1,-16.3%
12,CC(=O)OC(C(=O)NC1CCCCC1)c1ccccc1 (centres undefined),-8.98%
13,COC(=O)C(C)Oc1ccc2c(c1)O/C(=C\c1cccc(Br)c1)C2=O (centres undefined),-5.02%
14,CC(C)NC(=S)N1CCN(C(c2ccccc2)c2ccccc2)CC1,-13.9%
15,O=C(OC1CCOC1=O)c1ccc(-c2nc3ccccc3s2)s1 (centres undefined),13.3% (active)
16,Cc1cccc(NC(=O)c2nc(S(=O)(=O)Cc3ccccc3)ncc2Cl)c1,9.7%
17,C[C@@H]1C[C@@H]2O[C@H]2/C=C\C=C\C(=O)Cc2c(Cl)c(O)cc(O)c2C(=O)O1,-17.8%
18,COc1cccc(C(C(=O)NC2CCCC2)N(C(=O)c2ccco2)c2cccc(C(C)=O)c2)c1OC (centres undefined),2.78%
19,CC(=O)Nc1ccc(NC(=O)CS(=O)(=O)c2cn(CC(=O)N3CCCCC3)c3ccccc23)cc1,-0.17%
20,CCc1ccc2nc(N(CCCN(C)C)C(=O)c3ccc4c(c3)OCCO4)sc2c1,22.4% (active)
21,CCn1c(SCc2ccccc2)nc2cc(OC)c(OC)cc2c1=O,-30.7%
22,COc1cccc(/C=N/Nc2ccc(Cl)nn2)c1,-14.8%
23,CC(=O)N(CCCN(C)C)c1nc2ccc(C)cc2s1,-10.8%
24,CCn1ccnc1CN(C)C(=O)c1cc(COc2ccc(-n3cncn3)cc2)on1,-16.5%

row,Structure (SMILES),inhibition
1,CCCOc1cccc(C(=O)Nc2ccccc2C(=O)N2CCN(C)CC2)c1,-9.32%
2,C=CCSc1nsc(NC(=O)Nc2cccc(C(C)=O)c2)n1,32.5% (active)
3,Cc1ccc(C)c(C(=O)N2CCC(n3nccc3NC(=O)C3CC3)CC2)c1,-10.3%
4,O=C(O)CN1CCN(C(c2ccccc2)c2ccccc2)CC1,-8.01%
5,O=C(Cc1nn[nH]n1)NCCC1=CCCCC1,-14.2%
6,O=S(=O)(c1ccc(OCC(O)CN2CCN(c3ccccc3Cl)CC2)cc1)N1CCOCC1 (centres undefined),26% (active)
7,COc1cc(OC)c(NC(=O)C2CCCN2C(=O)OCc2ccccc2)cc1Cl (centres undefined),3.66%
8,O=C(NCc1ccco1)C(c1ccncc1)N(C(=O)Cn1nnc2ccccc21)c1ccccc1 (centres undefined),-15.7%
9,COc1ccc(Nc2ncc(F)c(N3CCOCC3)n2)cc1,-9.42%
10,CCN(CC)Cc1c(C(=O)OC)nnn1-c1nonc1N,36.6% (active)
11,CN1CCNC(=O)C1CC(=O)NCCC1=CCCCC1 (centres undefined),18.4% (active)
12,O=C(NCc1ccco1)c1nc(-c2ccccc2)n(-c2ccccc2)n1,20.5% (active)
13,Cc1ccc(Cl)c(NC(=O)CN2CCN(C=O)CC2)c1,2.68%
14,COc1ccc(CCNS(=O)(=O)c2cc3c(cc2C)NC(=O)CO3)cc1OC,-11.3%
15,O=[N+]([O-])c1ccc(N(CCO)Cc2ccccc2)c([N+](=O)[O-])c1,23.9% (active)
16,Clc1cccc(Cl)c1OCCOCCNCc1ccccc1,-2.47%
17,COc1ccc2oc(=N)c(C(=O)Nc3ccc(Br)cc3)cc2c1,-2.95%
18,O=C(CCSc1ccccc1)N1CCN(c2ccccc2F)CC1,1.08%
19,CCN(CC)c1ccc([N+](=O)[O-])cc1C(=O)O,-0.91%
20,COC(=O)c1c(NC(=O)c2ccc(S(=O)(=O)N3CCOCC3)cc2)sc2c1CCN(C(C)C)C2,-0.58%
21,O=C(NCc1ccco1)c1nc2ncccn2n1,-0.52%
22,CCOc1ccc(OCc2ccc(C(=O)Nc3cccc(C)n3)o2)cc1,-9.15%
23,COc1ccc(C(=O)CSc2nnc(COc3ccccc3)n2Cc2ccco2)cc1,42.3% (active)
24,O=C(CC1C(=O)NCCN1CC(c1ccccc1)c1ccccc1)NCC1CCOCC1 (centres undefined),-12.4%

row,Structure (SMILES),inhibition
1,O=C(NCc1ccco1)/C(=C/c1ccco1)NC(=O)c1ccccc1,-4.86%
2,O=C(CCCN1CCc2[nH]c3ccc(F)cc3c2C1)c1ccc(F)cc1,33.9% (active)
3,O=C(NCc1cccc(CNC(=O)Nc2cccc(O)c2)c1)Nc1cccc(O)c1,-9.18%
4,Cc1ccc2[nH]cc(CCNC(=O)C3CCCCC3)c2c1,-3.83%
5,CCOCCCNC(=O)C(NC(=O)CNC(=O)c1ccccc1)c1ccc(OC)cc1 (centres undefined),-6.22%
6,COc1ccc(C)cc1NC(=O)NCc1ccccn1,-18.5%
7,O=C(COC(=O)C1CCCCC1)Nc1ccc([N+](=O)[O-])cc1,23.9%
8,Cc1ccc(S(=O)(=O)N(CC(O)CN2CCCCC2)c2cccc([N+](=O)[O-])c2)cc1 (centres undefined),-4.51%
9,O=C1CN(C(=O)c2ccccc2F)C(c2ccc(F)cc2)c2cc(F)ccc2N1 (centres undefined),-1.3%
10,CCN1CCN(c2ccc([N+](=O)[O-])cc2C(=O)c2ccc(Cl)cc2)CC1,32.3% (active)
11,COc1ccc(NC(=S)N2CCc3cc(OC)c(OC)cc3C2)cc1,2.63%
12,COCCn1cnc2c1c(=O)n(CC(=O)NN)c(=O)n2Cc1ccccc1,-7.23%
13,Cc1cc(NC(=O)Nc2c[nH]c(=O)[nH]c2=O)ccc1Br,-12.8%
14,Cc1ccc(C(=O)NCC(=O)OCC(=O)NC2CCCCCCC2)cc1,-6.33%
15,N#Cc1ccc(CSc2ncccn2)cc1,3.62%
16,COc1ccc(NC(=O)C2CCC(CNS(=O)(=O)c3csc(C(N)=O)c3)CC2)cc1OC (centres undefined),24.1% (active)
17,CCOc1ccc(N/C(N)=N/c2nc(C)c(C)c(=O)[nH]2)cc1,6%
18,Cc1cccc(N(C(=O)c2sc(C)nc2C)C(C(=O)NCC2CCCO2)c2ccccc2)c1 (centres undefined),-10.3%
19,CC(=O)N1CCCc2cc(S(=O)(=O)N3CCCC(C(=O)N4CCN(c5cccc(Cl)c5)CC4)C3)ccc21 (centres undefined),35.7% (active)
20,Cc1ccc(SCc2cc(=O)[nH]c(N3CCCCC3)n2)cc1,25.9% (active)
21,Nc1nnc(SCC(=O)Nc2ccc3nc(SCC(=O)Nc4ccccc4)sc3c2)s1,30.6% (active)
22,O=C(Nc1cccc(Cl)c1Cl)c1ccccc1NC(=O)C1CC=CCC1C(=O)O (centres undefined),1.26%
